Experimental data reported in ChEMBL document CHEMBL3433997, “St. Jude Leishmania screening dataset” (2016).

Columns and labels:
Format in all cases: functional
[1] = target: Solute carrier family 2, facilitated glucose transporter member 1 (Homo sapiens) (UniProt P11166); assay: ST_JUDE_LEISH: Cytotoxicity at 2uM final concentration against transgenic Leishmania Mexicana promastigotes LmGLUT1 that are glucose transport deficient and complemented with the human glucose transporter GLUT1. Activity is measured by DNA content using SYBR green in vitro
Chain of Solute carrier family 2, facilitated glucose transporter member 1 (Homo sapiens) (P11166 whole entry): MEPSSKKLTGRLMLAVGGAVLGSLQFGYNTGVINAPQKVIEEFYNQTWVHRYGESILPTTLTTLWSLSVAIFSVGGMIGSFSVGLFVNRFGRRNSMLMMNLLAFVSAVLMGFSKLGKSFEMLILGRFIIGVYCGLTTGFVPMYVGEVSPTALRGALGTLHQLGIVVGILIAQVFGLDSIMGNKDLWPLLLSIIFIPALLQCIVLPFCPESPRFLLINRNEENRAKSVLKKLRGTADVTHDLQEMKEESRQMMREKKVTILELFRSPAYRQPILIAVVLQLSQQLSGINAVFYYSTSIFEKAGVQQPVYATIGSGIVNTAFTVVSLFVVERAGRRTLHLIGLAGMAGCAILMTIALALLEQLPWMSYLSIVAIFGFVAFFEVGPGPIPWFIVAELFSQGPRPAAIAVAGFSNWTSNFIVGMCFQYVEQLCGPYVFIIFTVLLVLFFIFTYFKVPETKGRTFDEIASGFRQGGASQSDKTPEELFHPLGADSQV

[2] = target: Hexose transporter 1 (Plasmodium falciparum) (UniProt O97467); assay: ST_JUDE_LEISH: Cytotoxicity at 2uM final concentration against transgenic Leishmania Mexicana promastigotes LmPfHT that are glucose transport deficient and complemented with the Plasmodium falciparum hexose transporter. Activity is measured by DNA content using SYBR green in vitro
[3] = target: Glucose transporter (Leishmania mexicana) (UniProt O61059); assay: ST_JUDE_LEISH: Cytotoxicity at 2uM final concentration against transgenic Leishmania Mexicana promastigotes LmGT2 that are glucose transport deficient and complemented with the L. Mexicana glucose transporter 2. Activity is measured by DNA content using SYBR green in vitro

Row | SMILES | inhibition [1] | inhibition [2] | inhibition [3]
1 | COc1cc(-c2cnc(N)c(-c3nc4ccccc4[nH]3)c2)cc(OC)c1OC | 5.26% | 9.19% | 1.47%
2 | O=c1cc(NCCCN(Cc2cc3c(Cl)cc(Cl)cc3[nH]2)Cc2cc3c(Cl)cc(Cl)cc3[nH]2)[nH]c2ccccc12 | 9.06% | 9.4% | 7.31%
3 | Cc1ccc2c(c1)NCC21CCN(C[C@@H](O)C2CCN(c3ccnc(Cl)c3)CC2)CC1C (some centres undefined) | 0.9% | 3.08% | 0.18%
4 | Nc1ncc(-c2ccc(Cl)c(Cl)c2)c(N)n1 | 0.86% | 1.64% | 0.31%
5 | O=C(Nc1ccc(Cl)cc1)c1ccc(CN2CCCN(Cc3cccc(Cl)c3)CC2)cc1 | -0.65% | -1.08% | -0.52%
6 | CO/C(=C\C=C/c1cc2cc(Cl)c(Cl)cc2[nH]1)C(=O)NC1CC(C)(C)N(C)C(C)(C)C1 | 7.24% | 5.6% | 5.19%
7 | CCN(CCCN1CCCCC1)c1cc(C)nc(Nc2ccc(Cl)cc2)n1 | 1.87% | 2.6% | 1.8%
8 | Oc1ccc(-c2cncc(NCc3ccc(F)c(F)c3)c2)cc1 | 7.16% | 7.41% | 7.98%
9 | Cc1cccc2nc(-c3cccc(-c4ccc(C(=O)NCCc5ccc(O)c(=O)[nH]5)cc4)c3)[nH]c12 | 2.16% | 1.89% | 2.33%
10 | CC(C)(C)c1nn(-c2ccccc2)c2[nH]c(=O)c(CNCCc3ccccc3)cc12 | 0.22% | -1.47% | -1.89%
11 | Cc1c(C(=O)C2CC2CN2CCC(N3CCCCC3)CC2)sc2ccccc12 (centres undefined) | 2.43% | -0.31% | 2.09%
12 | Cc1cc2c(cc1C(F)(F)F)N(C(=O)Nc1cnc(OCCN(C)C)c(C(F)(F)F)c1)CC2 | 7.92% | 6.97% | 6.3%
13 | CCCNC[C@@H](O)[C@H](Cc1ccccc1)NC(=O)c1cc(NCC)cc(N2CCCC2=O)c1 | 1.25% | 2.29% | 0.72%
